Shown are actives, neighbours in structure and some others; about 21% of the full set was active somewhere.
Pf growth 96h: inhibits malaria parasite growth, 96 h. P. falciparum luciferase reporter growth, 96 h. Potency, µM (doses to about 28.7 µM), without a hit: top-dose activity change, negative = inhibition, usual class: inhibitors. 320,000 compounds, 6.9% hits. AID 504834; also: potency is read from the fitted curve at half-maximal effect; % is scaled to controls: 0 for no effect and ±100 for the full control effect
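Delayed-death screen, second-generation endpoint: infected erythrocytes, 2% hematocrit, 0.05% parasitemia final; 96 hours at 37 C, 5% CO2; luciferase detection reagent; luminescence decrease equals reduced growth.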
Pf growth 48h: inhibits P. falciparum growth in the first generation, 48 h; P. falciparum luciferase growth in erythrocytes, 48 h; AID 504832; Potency, µM (titrated, usually from 28.7 µM), without a hit: at the top dose activity change, negative = inhibition, actives largely listed as inhibitors; 310,000 compounds, 5.9% hits; also: potency is read from the fitted curve at half-maximal effect; % is scaled to controls: 0 for no effect and ±100 for the full control effect
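Here the parasites carry a stable luciferase gene and grow inside erythrocytes in Albumax-based RPMI medium with compound for one erythrocytic cycle. Activity is scored as loss of luminescent signal.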
AMA1 RON2 block: AMA1-RON2 (P. falciparum) interaction inhibition | AID 720542 | Potency, µM (top dose mostly 58.2 µM), inactives show at the highest dose activity change, negative = inhibition, actives largely listed as inhibitors | AlphaScreen AMA1-biotinylated RON2 peptide binding | 360,000 compounds, 0.2% hits;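 also: potency is read from the fitted curve at half-maximal effect; 0% = vehicle wells and -100% = peptide control; nearly all actives have a fitted effect of over 45% in size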
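AMA1 (3D7) with his tag at 25 nM final met compounds first, then biotinylated RON2 peptide at 25 nM; detection used donor plus acceptor beads, 10 µg/mL apiece, read by AlphaScreen after 30 min at room temperature.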
Cycloheximide cs: affects cycloheximide protein synthesis inhibition readout, counter-screen; cell reporter, cycloheximide protein synthesis inhibition counterscreen; max response, %; 300,000 compounds, 12% hits; in the data active = max response mostly above about 13%, no sharp cut-off; inactive = mostly below about 14%; also: read at 38.3 µM for the half of the compounds with a filed dose; 0% is about no effect
HCV inh: blocks hepatitis C virus. 340,000 compounds, 3.4% hits. Huh7.5.1 HCVcc-Cre infection, luciferase reporter, 44 h. Potency, µM (doses to about 41.8 µM), for the others: at the top dose activity change, negative = inhibition, most hits filed as inhibitors; also: potency is read from the fitted curve at half-maximal effect; % is scaled to controls: 0 for no effect and ±100 for the full control effect
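Compounds are dispensed onto cells plated 4 h earlier at 1,000 per well, with HCVcc-Cre virus (about 0.5 moi) added next. Following 44 h of culture, luminescent signal is measured for 15 sec after 15 min with substrate at room temperature.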
Shiga toxin inh: Shiga toxin inhibition; 290,000 compounds, 9.2% hits; inhibition, % at 38.7 µM; Vero cells, Shiga toxin protein synthesis inhibition reporter; in the data active = inhibition mostly above about 28%, no sharp cut-off; inactive = mostly below about 43%; also: 0% is about no effect
* hit, by the source's call; i = inactive; ? = inconclusive; . = no result shown; + = active, no number; [ ] = dose if it differs, or a comment. Unless noted, calls follow the shape of the dose curve; as a rule, active = well fitted curve in the direction sought with a large enough effect; inconclusive = small, poorly fitted or top-dose-only effect, or another doubt; inactive = no such curve, though single readings can be large; an effect the other way counts as inactive or inconclusive.

SMILES	Pf growth 96h	Pf growth 48h	AMA1 RON2 block	Cycloheximide cs	HCV inh	Shiga toxin inh
CC1CCCN(CCCNC(=O)c2ccc3c(c2)N(Cc2ccccc2F)C(=O)c2ccccc2S3(=O)=O)C1 (stereo unspecified)	?	2.1µM*	2%	-21	10µM*	-24
O=C(O)c1ccc2c(c1)C(=O)N([C@@H](Cc1ccc(O)cc1)C(=O)O)C2=O	15%	-22%	.	-1	.	-4
Cc1cn([C@H]2C[C@H](O)[C@@H](CNC(=O)[C@H](N)Cc3cn(COCc4ccccc4)cn3)O2)c(=O)[nH]c1=O	.	.	14%	.	.	.
Nn1c(SCC(=O)Nc2ccc(F)c(F)c2)nnc1C1CCCCC1	12µM*	-28%	4%	-1	-2%	8
NS(=O)(=O)c1cc2c(cc1Cl)NC(c1ccccc1OCC(=O)O)NS2(=O)=O (stereo unspecified)	16%	29%	8%	-1	16%	22
CN(C)CCCOC(=O)C1c2ccccc2Oc2ccccc21	1%	-7%	25%	-4	-19%	-9
COC(=O)c1cc2sc(Cl)cc2n1Cc1nc(-c2ccccc2)oc1C	8.3µM*	.	-5%	-1	-5%	-15
O=C(NCc1ccccn1)c1ccc(Cl)s1	10%	.	31%	24*	3%	26
COc1ccc(C(=O)n2nc(-c3ccccc3)nc2SC)cc1	?	35%	-2%	-2	?	11
O=C(Nc1c2c(nn1-c1ccc([N+](=O)[O-])cc1)CS(=O)(=O)C2)c1ccco1	?	44%	-1%	3	13%	14
O=C(NC1CCCCC1)C1c2ccccc2OCC(=O)N1Cc1ccco1 (stereo unspecified)	.	.	40%	.	.	.
O=C(c1ccc(Cl)c(S(=O)(=O)N2CCOCC2)c1)N1CCc2ccccc2C1	.	.	23%[11.6 µM]	.	1%	.
Cc1ccc(SC[C@H](C)CN2CC[C@H](C(C)(C)C)CCC2=O)cc1	?	47%	-1%	-2	-10%	4
Cc1ccc(OCCCCn2ccnc2C)c(C)c1	-22%	?	-11%	8	?	3
COc1cccc(C(=O)N2CCC3(CC2)OCCO3)c1	?	3%	-6%	-3	3%	12
CC1(C(=O)Nc2ccc3c(c2)OCO3)CC1(Cl)Cl (stereo unspecified)	24%	20%	-7%	16*	-3%	29*
Cc1cc(C)nc(NS(=O)(=O)c2ccc(NC(=O)Cc3ccccc3)cc2)n1	13µM*	-2%	-7%	-1	2%	-3
O=C(Nc1ccccc1)c1ccc(Br)c(S(=O)(=O)Nc2ccccn2)c1	-21%	10%	6%	-1	20%	-3
O=C(c1ccc(Cl)cc1)N1CCc2ccccc21	?	6%	4%	33*	5%	46
CCc1c(C)sc(NC(=O)c2cc(C)no2)c1C#N	?	.	-3%	1	4%	13
O=C(Nc1ncc(Cc2cccc(C(F)(F)F)c2)s1)c1ccc(-c2cccc([N+](=O)[O-])c2)o1	45%	?	50%	-1	?	-20
CC(=O)Nc1cccc(CCc2nc3ccccc3[nH]2)c1	?	92%	7%	23*	-5%	.
CCCCCC(=O)c1c(O)cc(OC)c(Cl)c1O	.	.	.	26*	.	93*
O=C(CSc1nnc(SCc2ccc(Cl)cc2)s1)N/N=C/c1ccc(Cl)cc1Cl	7%	85%	20%	33*	-10%	55*
O=C(NC1=NCCS1)c1ccc(Cl)cc1	?	208%	30%	58*	8%	93*
SMILES	Pf growth 96h	Pf growth 48h	AMA1 RON2 block	Cycloheximide cs	HCV inh	Shiga toxin inh
COCCN1C(=O)Cc2c1nc(N)c1c(N)nc(N3CCN(c4ccc(F)cc4)CC3)c(C#N)c21	?	7.4µM*	73%	-3	-25%	-1
Cc1nn(C)c(C(=O)NNC(=O)NC2CCCCC2)c1Cl	20%	-1%	87%	1	7%	-6
COc1ccc(S(=O)(=O)N2CCC(C(=O)NCCN3CCOCC3)CC2)cc1	21%	16%	6%	-2	-7%	-8
CC(=O)N1CCc2cc(N=NC3=C(O)CCCC3=O)ccc21	27%	31%	-25%	31*	-1%	92*
COc1ccccc1N1C(=O)c2ccc(C(=O)Nc3ccccc3O)cc2C1=O	-4%	1%	-12%	11*	8%	19
COc1ccc(N2CC(C(=O)Nc3nnc(SCCC4OCCO4)s3)CC2=O)cc1 (stereo unspecified)	13µM*	?	17%	0	5%	-5
O=C(COc1ccc(Cl)cc1Br)N1CCN(c2ncccn2)CC1	?	?	-16%	.	?	.
CCc1noc(C)c1C(=O)NC1CC(C)(C)Cc2c1cnn2-c1ccccc1 (stereo unspecified)	9.3µM*	-23%	.	-3	.	-6
COCCNC(=O)CCC1CCN(Cc2cccc(Oc3ccccc3)c2)CC1	?	3%	-8%	-2	-3%	-11
O=C(CCCn1cncn1)N1CCCC(N2CCN(c3ccc(F)cc3)CC2)C1 (stereo unspecified)	?	-15%	9%	-1	28%	-28
CCN(CC)S(=O)(=O)c1ccc2[nH]c(=O)cc(C(=O)Nc3ccccc3N3CCOCC3)c2c1	30%	-1%	5%	.	3%	.
CC(C(=O)NCc1ccc(F)cc1)n1ccc2cc(S(=O)(=O)N3CCCC3)ccc21 (stereo unspecified)	?	?	2%	-2	11µM*	7
Oc1ccccc1-c1cc(-c2ccccc2)no1	117%	-43%	0%	47*	-19%	+
CCN1CCN(c2ccc(S(=O)(=O)N3CCCCC3)cc2NC(=O)/C=C/c2ccc(OC(F)F)cc2)CC1	4.1µM*	9.3µM*	-24%	.	?	.
CCOC(=O)N1CCN(Cc2ccc(O)c3ncccc23)CC1	-19%	?	-82%	-2	4.5µM*	3
Cc1nc(Nc2cnc(/C=C/c3cc(C(=O)Nc4cccc(C(F)(F)F)c4)ccc3C)cn2)cc(N2CCNCC2)n1	?	0.74µM*	16%	-7	-9%[8.37 µM]	-15
COc1ccccc1OCCn1cc(C(=O)c2ccco2)c2ccccc21	?	12µM*	22%	18	?	35
Cc1c(C(=O)NNC(=O)c2ccccc2O)oc2ccccc12	.	.	17%	.	.	.
O=C(NCc1ccccc1Cl)c1ccc2ccccc2n1	42%	63%	8%	52*	3%	86*
Cc1c(O)cccc1C(=O)N[C@@H](CSc1ccccc1)[C@H](O)CN1C[C@H]2CCCC[C@H]2C[C@H]1C(=O)NC(C)(C)C	?	6.6µM*	-6%	14	10µM*	20
O=C(O)C1CCCCC1C(=O)NCCc1ccc(F)cc1 (stereo unspecified)	9.3µM*	21%	20%	-2	16%	-4
CC(C)(C(=O)N1CCC1(C)C(=O)NS(=O)(=O)c1cccc(C#N)c1)c1ccccc1 (stereo unspecified)	.	.	-4%	.	.	.
CC1CCCN(CCCNC(=O)c2ccc3c(c2)N(Cc2ccc(F)cc2)C(=O)c2ccccc2S3=O)C1 (stereo unspecified)	12µM*	13µM*	-11%	-10	?	-7
CN1CCCN(C(=O)CSc2ccccc2)CC1	0%	5%	2%	1	3%	-3
